# Reference: PMC4336329 (PLoS ONE, 2015)
# About 14,000 (4.5%) of roughly 310,000 compounds showed an effect of 50% or more. The effect is printed as a negative number. What follows is part of a selection rich in strong results, with near analogues and random picks from the rest.
# Target: human ether-à-go-go-related gene (hERG) potassium channel (human, UniProt Q12809)
# Assay: primary screen, population patch clamp on CHO cells stably expressing hERG; higher = less effect of the substance
# 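Further: peak tail current of the secondary pulse compared with the same well before compound.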
# Chain of human ether-à-go-go-related gene (hERG) potassium channel (Q12809 whole entry, looked up): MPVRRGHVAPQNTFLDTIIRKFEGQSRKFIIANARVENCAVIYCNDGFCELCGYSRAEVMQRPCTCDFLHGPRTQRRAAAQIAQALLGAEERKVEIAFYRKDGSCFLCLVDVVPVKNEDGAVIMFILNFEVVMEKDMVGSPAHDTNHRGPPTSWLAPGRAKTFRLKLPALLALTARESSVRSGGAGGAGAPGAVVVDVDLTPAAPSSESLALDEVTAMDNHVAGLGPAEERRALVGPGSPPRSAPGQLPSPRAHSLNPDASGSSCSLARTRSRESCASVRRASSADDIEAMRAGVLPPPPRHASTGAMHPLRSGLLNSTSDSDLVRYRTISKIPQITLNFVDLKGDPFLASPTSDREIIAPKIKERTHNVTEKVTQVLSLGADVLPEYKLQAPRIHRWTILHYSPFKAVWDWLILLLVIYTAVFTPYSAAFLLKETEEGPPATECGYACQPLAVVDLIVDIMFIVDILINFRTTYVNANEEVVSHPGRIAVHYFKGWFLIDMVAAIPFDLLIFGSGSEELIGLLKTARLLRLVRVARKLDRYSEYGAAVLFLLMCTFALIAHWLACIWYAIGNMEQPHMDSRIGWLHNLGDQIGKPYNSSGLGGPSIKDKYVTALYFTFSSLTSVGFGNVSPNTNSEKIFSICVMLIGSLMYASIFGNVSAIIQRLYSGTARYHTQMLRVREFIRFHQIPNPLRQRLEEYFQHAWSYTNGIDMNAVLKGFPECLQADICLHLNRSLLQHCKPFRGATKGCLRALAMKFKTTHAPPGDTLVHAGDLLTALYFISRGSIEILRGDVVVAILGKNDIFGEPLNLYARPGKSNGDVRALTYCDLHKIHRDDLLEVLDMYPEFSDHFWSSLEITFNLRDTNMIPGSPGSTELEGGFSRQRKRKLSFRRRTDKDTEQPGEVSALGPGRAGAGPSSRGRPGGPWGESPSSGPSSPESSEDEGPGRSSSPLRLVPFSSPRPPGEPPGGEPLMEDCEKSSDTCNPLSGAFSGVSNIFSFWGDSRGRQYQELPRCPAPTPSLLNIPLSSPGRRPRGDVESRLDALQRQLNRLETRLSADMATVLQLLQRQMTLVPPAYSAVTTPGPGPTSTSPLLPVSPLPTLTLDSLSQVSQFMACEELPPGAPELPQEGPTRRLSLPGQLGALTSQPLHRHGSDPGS
row,Compound,"hERG current change (%, negative = inhibition) at 10uM [%]"
1,C1=C(c2ccccc2)Nc2ncnn2C1c1ccccc1 (centres unmarked),-5.26
2,COc1cccc(CN(C)CC(O)COC(c2ccccc2)c2ccccc2C)c1 (centres unmarked),-72.1
3,COc1ccc(OC)c(C2=NOC(C(=O)NCc3cccs3)C2)c1 (centres unmarked),-13.5
4,OC1CCCN(Cc2cn(Cc3ccccc3)nc2-c2cc3ccccc3o2)C1 (centres unmarked),-44.7
5,NC(=O)c1ccccc1NC(=O)c1ccc2c(c1)OCO2,5.14
6,Cc1ccc(C(=O)N/C(=C\c2ccccc2)C(=O)NCC2CCCO2)cc1 (centres unmarked),-24.3
7,Cc1cccn2c(=O)c3cc(C(=O)NC4CCCC4)c(=N)n(Cc4ccc(F)cc4)c3nc12,-68.2
8,O=C(O)CSc1nc2ccc(C(=O)c3ccccc3)cc2[nH]1,17.2
9,O=C1CCC([N+](=O)[O-])C(c2ccc(-c3ccccc3)cc2)N1 (centres unmarked),-11.3
10,CC(=O)C1=C(O)C(=O)N(c2ccc(S(=O)(=O)Nc3nccs3)cc2)C1c1ccc([N+](=O)[O-])cc1 (centres unmarked),10.6
11,COc1cccc(C(c2sc3ncnn3c2O)N2CC(C)OC(C)C2)c1 (centres unmarked),0.441
12,COCCn1nnnc1C(c1ccc(OC)cc1)N1CCN(C(=O)c2ccco2)CC1.Cl (centres unmarked),-4.77
13,Cl.O=C(CNCc1cccs1)Nc1ccc(S(=O)(=O)N2CCCCC2)cc1,-70.9
14,O=C(CCC1CCN(C(=O)Cc2c(F)cccc2F)CC1)NC1CC1,11.9
15,O=C1CCCN1CCCNS(=O)(=O)c1cccc(F)c1,25.9
16,COc1ccccc1C(=O)NC(=O)COC(=O)C1CC1C (centres unmarked),-3.4
17,OC(CNCC1COc2ccccc2O1)COc1ccccc1F (centres unmarked),1.11
18,CCOC(=O)C1=C(N)OC(CCl)=C(C#N)C1c1ccsc1 (centres unmarked),8.35
19,CC(O)CNC(=O)c1ccc(-c2nn(C)c(=O)c3ccccc23)cc1 (centres unmarked),-0.479
20,O=C(CCN1CCN(C(c2ccccc2)c2ccccc2)CC1)N/N=C/c1ccc(O)cc1,-54.8
21,CC(C(=O)Nc1ccccc1F)N1CCN(C)CC1.O=C(O)C(=O)O (centres unmarked),11.9

row,Compound,"hERG current change (%, negative = inhibition) at 10uM [%]"
1,C[n+]1c2n(c3ccccc31)N=C(c1ccc(Br)cc1)CS2.[Br-],-69.5
2,Oc1cc2c(cc1CN1CCN(c3ccc(F)cc3)CC1)OCO2,-1.5
3,O=C(c1ccc(F)c(S(=O)(=O)N2CCOCC2)c1)N1CCN(c2ncccn2)CC1,-4.06
4,COc1ccc(C2CC(c3ccccc3)=NN2C(=O)CCC(=O)O)cc1 (centres unmarked),8.77
5,Cc1cccc(OCCOC(=O)c2ccc(F)c(S(=O)(=O)N3CCOCC3)c2)c1,-18.1
6,NS(=O)(=O)c1ccc(CNC(=O)CCC2CCCCC2)cc1,-2.5
7,CCOC(=O)C1=NN(C(=O)c2ccccc2)C(O)(c2ccc(C)cc2)C1 (centres unmarked),-17.2
8,COc1ccc(/C=N/N2CCN(Cc3ccccc3)CC2)cc1,-2.63
9,COc1ccc(C(=O)NC2CC2)cc1OC1CCN(Cc2ccc(F)cc2Cl)CC1,-70.9
10,CN1CCN(C2=Cc3ccccc3Sc3cc(F)ccc32)CC1.O=C(O)/C=C\C(=O)O,-62.8
11,CCCSc1nc2c(c(=O)n(C)c(=O)n2C)n1Cc1ccc(C)cc1,-3.8
12,CCOC(=O)C1CCN(C2CCN(Cc3nc(-c4ccccc4)no3)CC2)CC1,-71.5
13,Fc1ccc(-c2cc(-c3nnc4n3CCCCC4)c3ccccc3n2)cc1,-63.5
14,CC(C)n1c(-c2ccco2)csc1=Nc1cccnc1,-10.3
15,Cc1nc2nc(-c3ccc(Cl)cc3)nn2c(C)c1Cl,8.82
16,CC(C)(C)C(=O)Nc1ccc(C(=O)Nc2cc(NC(=O)c3ccc(NC(=O)C(C)(C)C)cc3)cc(C(=O)O)c2)cc1,6.62
17,Cc1ccccc1NS(=O)(=O)c1ccc(C(=O)NCC(c2ccco2)N2CCCCC2)cc1 (centres unmarked),5.89
18,O=C(NCc1ccc2c(c1)OCO2)c1ccccc1Cl,-2.6
19,CCOC(=O)C1CCCN(Cc2nc(Cc3ccccc3Cl)no2)C1 (centres unmarked),-14.1
20,O=C(CCc1ccccc1)NCC(=O)N/N=C/c1ccc(O)cc1O,-8.41
21,Cc1ccc(NC(=O)COC(=O)Cc2c[nH]c3ccccc23)cc1C,-7.15

row,Compound,"hERG current change (%, negative = inhibition) at 10uM [%]"
1,O=C(Nc1ccc(-c2nc3ccccc3[nH]2)cc1)c1ccco1,-18.4
2,Cc1ccc(C(=O)N2CCN(c3ccc(NC(=S)NC(=O)Cc4ccccc4)cc3)CC2)cc1,-17.1
3,N#C/C(=C/c1ccc(-c2cc([N+](=O)[O-])ccc2Cl)o1)C(N)=O,1.62
4,CCCCC(CC)CNC(=O)C1CCCN(S(=O)(=O)c2cnc[nH]2)C1 (centres unmarked),3.45
5,Cc1ccc(-c2cnn(-c3cccc([N+](=O)[O-])c3)c2N)cc1,-24.1
6,COc1cccc(NC(=O)C2CC2)c1,2.97
7,Cn1cc(CN2CCC(n3nccc3NC(=O)CCCc3ccccc3)CC2)cn1,5.95
8,O=C(c1ccc(Cl)cc1)C1CCCN(C(=O)/C=C/c2ccccn2)C1 (centres unmarked),-51.9
9,COc1ccc(NC(=O)CN2CCOCC2)cc1.O=C(O)C(=O)O,13
10,O=C(Nc1ccc(F)c(Cl)c1)c1ccccc1,0.672
11,O=C(CN1CCN(c2ccccn2)CC1)Nc1ccc(Cl)c(C(F)(F)F)c1,-7.97
12,Cc1cccc(NC(=O)Nc2ccccc2[N+](=O)[O-])n1,16.7
13,CCCn1c(=O)c2c(nc3n2CCCN3Cc2ccccc2)n(C)c1=O,-34.3
14,CCn1cc(CNC(=O)/C=C/c2ccc([N+](=O)[O-])cc2)c(C)n1,-33
15,S=C(NCCN1CCCCC1)Nc1ccc(Br)cc1,-69.1
16,CCc1ccc(CN(C)CC(O)COc2cccc3ccccc23)cc1 (centres unmarked),-25.2
17,CCN1CCN(C(=S)Nc2ccc3nc4n(c(=O)c3c2)CCCCC4)CC1,1.83
18,CC(C)Cc1ccc(C(C)C(=N)N)cc1.Cl (centres unmarked),-6.14
19,C=CC[n+]1c(/C=C2\C=Cc3cc(C)ccc3N2CC)ccc2ccccc21.[Br-],-83.5
20,Cc1ccccc1NC(=O)NC1CCS(=O)(=O)C1 (centres unmarked),16.6
